Data as given in the supplement of paper PMC11732987, “Enantioselective OTUD7B fragment discovery through chemoproteomics screening and high-throughput optimisation” (Communications Chemistry, 2025).

How the values were obtained:
Test in all cases: log2 ratio of Biotin-Ahx-Ub-VS probe labelling (fragment/DMSO); higher = less target engagement (more negative = stronger competition), active = hit call of the paper (q ≤ 0.05, log2 ratio ≤ -1)
Conditions in all cases: compound concentration: 200 uM; treatment time: 3 h
USP19 = biological target: T1, USP19 (UniProt O94966)
T1 sequence (whole entry): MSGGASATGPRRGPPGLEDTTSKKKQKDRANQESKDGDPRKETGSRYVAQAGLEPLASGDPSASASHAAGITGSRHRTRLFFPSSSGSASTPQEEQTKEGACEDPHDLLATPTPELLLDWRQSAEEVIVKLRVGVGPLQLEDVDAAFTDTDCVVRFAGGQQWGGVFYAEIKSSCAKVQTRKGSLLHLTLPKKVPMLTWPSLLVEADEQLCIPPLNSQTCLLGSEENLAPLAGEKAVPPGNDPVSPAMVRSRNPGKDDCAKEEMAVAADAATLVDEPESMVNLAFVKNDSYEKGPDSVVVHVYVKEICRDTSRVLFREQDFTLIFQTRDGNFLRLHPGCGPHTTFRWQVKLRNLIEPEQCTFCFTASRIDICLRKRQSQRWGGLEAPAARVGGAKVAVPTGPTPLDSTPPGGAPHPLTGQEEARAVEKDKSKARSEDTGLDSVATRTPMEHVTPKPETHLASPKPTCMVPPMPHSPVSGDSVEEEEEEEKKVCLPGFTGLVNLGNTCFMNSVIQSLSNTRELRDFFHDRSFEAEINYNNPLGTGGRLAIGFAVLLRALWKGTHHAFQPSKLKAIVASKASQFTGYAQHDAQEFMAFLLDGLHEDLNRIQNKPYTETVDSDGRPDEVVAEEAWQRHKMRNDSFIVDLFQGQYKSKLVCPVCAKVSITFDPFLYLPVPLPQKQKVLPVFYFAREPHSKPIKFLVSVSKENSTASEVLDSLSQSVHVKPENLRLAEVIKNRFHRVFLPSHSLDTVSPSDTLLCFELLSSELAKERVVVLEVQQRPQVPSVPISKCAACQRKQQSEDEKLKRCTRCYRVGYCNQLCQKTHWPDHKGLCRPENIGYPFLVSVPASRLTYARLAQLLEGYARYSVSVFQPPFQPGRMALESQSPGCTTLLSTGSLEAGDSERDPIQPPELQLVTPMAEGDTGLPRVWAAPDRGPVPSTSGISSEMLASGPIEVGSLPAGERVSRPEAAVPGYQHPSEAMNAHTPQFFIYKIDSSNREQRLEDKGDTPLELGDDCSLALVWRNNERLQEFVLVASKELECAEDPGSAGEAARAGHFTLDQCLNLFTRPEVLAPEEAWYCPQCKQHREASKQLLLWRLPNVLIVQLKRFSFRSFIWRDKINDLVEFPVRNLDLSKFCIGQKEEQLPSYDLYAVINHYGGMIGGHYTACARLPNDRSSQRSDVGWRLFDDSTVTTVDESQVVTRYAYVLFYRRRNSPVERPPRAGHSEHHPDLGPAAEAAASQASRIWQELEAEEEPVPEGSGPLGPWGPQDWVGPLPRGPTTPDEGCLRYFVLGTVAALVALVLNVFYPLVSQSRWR
Summary of the method: (§1)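 Triplicate samples of HEK293T lysate, 495 µg each, received fragment at 200 µM or vehicle for 3 h, followed by Biotin-Ahx-Ub-VS (0.5 µM final) for 1 h. After NeutrAvidin enrichment of labelled DUBs and LysC/trypsin digestion, peptides were run by diaPASEF LC-MS/MS. The values are average log2 fragment/vehicle ratios from global-median-normalised Spectronaut label-free quantities, tested by unpaired t-test on proteins having ≥2 unique peptides.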

USP24 = USP24 (UniProt Q9UPU5)
USP24, sequence (Q9UPU5 whole entry): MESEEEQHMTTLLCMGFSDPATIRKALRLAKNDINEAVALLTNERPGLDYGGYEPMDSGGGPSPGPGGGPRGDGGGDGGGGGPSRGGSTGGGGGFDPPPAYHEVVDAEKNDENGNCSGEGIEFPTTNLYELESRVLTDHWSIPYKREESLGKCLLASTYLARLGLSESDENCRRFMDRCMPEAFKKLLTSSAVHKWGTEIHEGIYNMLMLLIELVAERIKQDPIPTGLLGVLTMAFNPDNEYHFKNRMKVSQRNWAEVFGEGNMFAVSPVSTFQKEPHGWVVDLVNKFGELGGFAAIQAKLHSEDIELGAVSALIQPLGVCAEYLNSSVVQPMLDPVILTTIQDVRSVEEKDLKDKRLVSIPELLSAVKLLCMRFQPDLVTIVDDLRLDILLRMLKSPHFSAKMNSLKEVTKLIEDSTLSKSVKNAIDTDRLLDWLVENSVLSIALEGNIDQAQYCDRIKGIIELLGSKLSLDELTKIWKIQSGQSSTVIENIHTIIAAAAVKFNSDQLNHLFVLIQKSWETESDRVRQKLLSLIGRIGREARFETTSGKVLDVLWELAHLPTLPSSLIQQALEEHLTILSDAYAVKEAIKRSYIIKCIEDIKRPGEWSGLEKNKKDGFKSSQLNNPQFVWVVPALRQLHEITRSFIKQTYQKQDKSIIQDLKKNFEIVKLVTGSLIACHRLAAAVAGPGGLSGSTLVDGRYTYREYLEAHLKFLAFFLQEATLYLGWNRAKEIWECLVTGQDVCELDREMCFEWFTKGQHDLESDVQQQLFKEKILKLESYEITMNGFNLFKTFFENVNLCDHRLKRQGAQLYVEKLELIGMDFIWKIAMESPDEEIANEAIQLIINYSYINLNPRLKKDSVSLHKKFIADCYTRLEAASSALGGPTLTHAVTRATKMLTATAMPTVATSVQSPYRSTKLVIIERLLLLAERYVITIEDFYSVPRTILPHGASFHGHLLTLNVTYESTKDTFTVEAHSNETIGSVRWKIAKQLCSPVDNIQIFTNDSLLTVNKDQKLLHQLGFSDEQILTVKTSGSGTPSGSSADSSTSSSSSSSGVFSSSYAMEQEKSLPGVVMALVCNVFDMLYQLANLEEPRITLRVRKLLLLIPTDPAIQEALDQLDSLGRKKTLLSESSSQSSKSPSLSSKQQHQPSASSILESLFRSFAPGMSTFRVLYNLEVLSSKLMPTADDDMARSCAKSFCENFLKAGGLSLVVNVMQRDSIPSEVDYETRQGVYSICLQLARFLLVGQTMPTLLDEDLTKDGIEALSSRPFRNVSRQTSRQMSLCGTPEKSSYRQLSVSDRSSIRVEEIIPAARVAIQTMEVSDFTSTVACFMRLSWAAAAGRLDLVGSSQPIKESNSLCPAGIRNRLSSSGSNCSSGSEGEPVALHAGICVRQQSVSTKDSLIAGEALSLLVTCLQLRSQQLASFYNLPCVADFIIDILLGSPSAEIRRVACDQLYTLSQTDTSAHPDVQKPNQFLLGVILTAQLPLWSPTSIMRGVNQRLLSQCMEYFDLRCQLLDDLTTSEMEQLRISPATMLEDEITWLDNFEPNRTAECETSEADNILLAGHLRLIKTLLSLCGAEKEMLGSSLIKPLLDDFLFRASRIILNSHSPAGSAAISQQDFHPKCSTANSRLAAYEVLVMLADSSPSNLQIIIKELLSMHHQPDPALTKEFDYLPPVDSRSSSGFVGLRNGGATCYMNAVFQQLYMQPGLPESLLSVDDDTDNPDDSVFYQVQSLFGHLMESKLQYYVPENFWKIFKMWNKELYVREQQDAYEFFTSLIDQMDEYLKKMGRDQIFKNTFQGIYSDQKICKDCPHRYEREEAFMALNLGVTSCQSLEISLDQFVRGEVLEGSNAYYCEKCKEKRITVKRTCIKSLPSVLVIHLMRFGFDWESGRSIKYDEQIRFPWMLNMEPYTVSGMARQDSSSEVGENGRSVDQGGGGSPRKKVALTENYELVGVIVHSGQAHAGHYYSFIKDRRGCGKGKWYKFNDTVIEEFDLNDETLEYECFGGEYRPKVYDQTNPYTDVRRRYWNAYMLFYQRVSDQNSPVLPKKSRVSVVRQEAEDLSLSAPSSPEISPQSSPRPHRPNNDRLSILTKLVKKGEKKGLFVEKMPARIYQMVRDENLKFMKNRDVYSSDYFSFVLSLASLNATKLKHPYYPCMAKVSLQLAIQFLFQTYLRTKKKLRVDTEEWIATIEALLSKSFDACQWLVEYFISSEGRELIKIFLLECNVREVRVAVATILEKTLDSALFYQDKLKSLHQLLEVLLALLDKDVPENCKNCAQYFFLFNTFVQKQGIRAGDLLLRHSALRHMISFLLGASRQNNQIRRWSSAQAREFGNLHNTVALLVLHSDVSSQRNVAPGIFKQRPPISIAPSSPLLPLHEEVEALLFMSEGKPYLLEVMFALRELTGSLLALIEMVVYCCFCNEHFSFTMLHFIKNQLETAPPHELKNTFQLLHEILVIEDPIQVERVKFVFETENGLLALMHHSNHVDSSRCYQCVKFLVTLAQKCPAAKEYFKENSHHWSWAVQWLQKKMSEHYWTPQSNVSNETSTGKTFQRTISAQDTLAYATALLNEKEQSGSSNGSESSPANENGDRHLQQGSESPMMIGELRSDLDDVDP
Summary of the method: as §1

USP25 = biological target: T2, USP25 (UniProt Q9UHP3)
T2 sequence (whole entry): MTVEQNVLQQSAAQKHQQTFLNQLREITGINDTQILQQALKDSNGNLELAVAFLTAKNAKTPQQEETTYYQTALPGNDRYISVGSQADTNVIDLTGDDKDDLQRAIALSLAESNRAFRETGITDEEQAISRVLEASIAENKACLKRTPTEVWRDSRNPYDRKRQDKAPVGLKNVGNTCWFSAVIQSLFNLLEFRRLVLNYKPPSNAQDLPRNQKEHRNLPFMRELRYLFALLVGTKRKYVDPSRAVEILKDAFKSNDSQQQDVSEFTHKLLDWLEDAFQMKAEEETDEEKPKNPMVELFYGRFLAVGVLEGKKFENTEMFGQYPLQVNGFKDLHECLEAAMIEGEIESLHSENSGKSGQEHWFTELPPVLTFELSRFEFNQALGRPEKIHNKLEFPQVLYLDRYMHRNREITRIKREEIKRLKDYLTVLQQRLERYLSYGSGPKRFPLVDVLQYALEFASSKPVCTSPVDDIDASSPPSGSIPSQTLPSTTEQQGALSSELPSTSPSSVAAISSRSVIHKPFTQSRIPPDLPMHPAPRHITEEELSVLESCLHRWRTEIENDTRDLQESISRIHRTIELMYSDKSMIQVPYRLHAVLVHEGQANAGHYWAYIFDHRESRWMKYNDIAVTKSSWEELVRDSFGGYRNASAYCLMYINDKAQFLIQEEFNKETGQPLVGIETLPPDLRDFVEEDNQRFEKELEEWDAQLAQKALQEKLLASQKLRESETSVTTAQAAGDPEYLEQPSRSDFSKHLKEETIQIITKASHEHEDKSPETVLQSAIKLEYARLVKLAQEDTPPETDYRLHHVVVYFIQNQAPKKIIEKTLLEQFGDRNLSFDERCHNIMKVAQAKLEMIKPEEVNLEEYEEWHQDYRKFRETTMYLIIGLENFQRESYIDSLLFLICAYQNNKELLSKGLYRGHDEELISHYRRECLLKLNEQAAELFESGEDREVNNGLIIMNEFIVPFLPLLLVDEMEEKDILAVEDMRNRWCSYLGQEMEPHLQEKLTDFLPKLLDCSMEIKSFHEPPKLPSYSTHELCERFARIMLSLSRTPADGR
Summary of the method: as §1

USP28 = biological target: T3, USP28 (UniProt Q96RU2)
T3 sequence (whole entry): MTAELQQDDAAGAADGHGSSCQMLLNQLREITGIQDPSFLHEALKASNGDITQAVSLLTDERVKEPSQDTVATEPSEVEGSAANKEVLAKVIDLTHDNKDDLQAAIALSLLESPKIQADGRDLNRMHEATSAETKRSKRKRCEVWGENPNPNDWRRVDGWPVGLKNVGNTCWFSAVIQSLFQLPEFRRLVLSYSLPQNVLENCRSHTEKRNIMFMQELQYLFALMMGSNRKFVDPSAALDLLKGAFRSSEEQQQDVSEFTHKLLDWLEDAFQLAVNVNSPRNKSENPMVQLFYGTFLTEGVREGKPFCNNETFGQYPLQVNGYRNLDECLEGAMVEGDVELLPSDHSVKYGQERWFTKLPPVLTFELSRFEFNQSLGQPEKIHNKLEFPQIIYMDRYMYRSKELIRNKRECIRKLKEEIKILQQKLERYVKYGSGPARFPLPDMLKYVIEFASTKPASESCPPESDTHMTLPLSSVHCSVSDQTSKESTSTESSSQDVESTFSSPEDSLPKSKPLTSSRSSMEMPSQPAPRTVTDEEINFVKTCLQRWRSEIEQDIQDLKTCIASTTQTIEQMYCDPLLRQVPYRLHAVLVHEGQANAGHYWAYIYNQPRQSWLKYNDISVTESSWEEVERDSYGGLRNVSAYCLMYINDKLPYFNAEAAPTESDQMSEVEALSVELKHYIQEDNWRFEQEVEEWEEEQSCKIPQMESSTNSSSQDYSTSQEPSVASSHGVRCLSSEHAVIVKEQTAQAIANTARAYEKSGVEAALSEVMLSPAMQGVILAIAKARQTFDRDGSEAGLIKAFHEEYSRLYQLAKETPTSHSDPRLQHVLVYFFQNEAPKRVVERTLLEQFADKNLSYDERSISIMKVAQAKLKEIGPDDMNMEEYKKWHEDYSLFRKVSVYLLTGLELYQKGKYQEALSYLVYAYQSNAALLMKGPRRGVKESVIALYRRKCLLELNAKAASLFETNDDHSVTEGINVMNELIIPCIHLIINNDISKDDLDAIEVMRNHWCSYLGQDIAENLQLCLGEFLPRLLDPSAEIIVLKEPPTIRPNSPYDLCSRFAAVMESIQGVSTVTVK
Summary of the method: as §1

Measured: log2 ratio of Biotin-Ahx-Ub-VS probe labelling

CC(O)CC1CCN(C(=O)CCl)CC1 (centres undefined)
inactive: USP19 -0.322 | USP24 -0.234 | USP25 -0.398 | USP28 -0.223
